Compounds with a hit are over-represented: about 1.4% of the library has one in this group of screens.
LDHA block = qHTS assay for inhibitors of human lactate dehydrogenase; purified LDHA, NADH/diaphorase-resazurin fluorescence; stronger effect = lower value; activity change, % (values are at about 110 or 230 µM); actives 0.15% (n = 480,000); AID 1347041, 2019; in the data active means activity change below about -30%; inconclusive means mostly about -25% to -30%;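 further: plate controls were DMSO wells for no effect and wells without enzyme for full effect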
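Human LDH5 at 2 nM final in Tris HCl pH 7.4 with 0.06 mM NADH and 0.2 mM pyruvate, reacted 5 minutes at room temperature. Remaining NADH coupled via diaphorase/resazurin; resorufin fluorescence read at 0 and 20 minutes, normalized to enzyme-free and DMSO wells.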
GLS inh = qHTS for Inhibitors of Glutaminase (GLS); GLS enzymatic activity, qHTS titration; Potency, µM (highest dose often 45.5 µM), without a hit: at the top dose activity change, negative = inhibition, actives largely listed as inhibitors; actives 0.21% (n = 410,000); AID 624170, 2012; further: potency means the concentration at half of the fitted maximal effect
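hKGA in 45 mM KH2PO4 (pH 8.2), 0.02% Tween-20 with compound, then 1mM L-Glutamine (stock as added) plus glutamate oxidase/HRP/Amplex red coupling mix. Fluorescence read initially and after 30 min at RT; signal change reflects glutamate formation.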
mIDH1 inhibitor = qHTS for Inhibitors of mutant isocitrate dehydrogenase 1 (IDH1): qHTS; Isocitrate dehydrogenase [NADP] cytoplasmic (Homo sapiens), O75874; IDH1-R132H enzyme, NADPH consumption, diaphorase/resazurin fluorescence; Potency, µM (highest dose often 76.6 µM), for the others: at the top dose activity change, negative = inhibition, actives largely listed as inhibitors; actives 0.093% (n = 390,000); further: potency means the concentration at half of the fitted maximal effect; nearly all actives have a fitted effect of over 65% in size
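IDH1-R132H (0.5 ug/mL dispensed) in pH 7.5 Tris buffer was preincubated 30 min with compound, then given a substrate mix of 0.016 mM NADPH and 2 mM alpha-KG for 80 min at room temperature; remaining NADPH was read by diaphorase/resazurin fluorescence.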
TrxR1 inh = qHTS Assay for Inhibitors of Mammalian Selenoprotein Thioredoxin Reductase 1 (TrxR1): qHTS; AID 588453, 2011; Thioredoxin reductase 1, cytoplasmic (Rattus norvegicus), O89049; actives 1% (n = 390,000); Potency, µM (highest dose often 114 µM), inactives show at the highest dose activity change, negative = inhibition, most hits filed as inhibitors; recombinant rTrxR1, NADPH fluorescence consumption, selenite substrate; further: potency means the concentration at half of the fitted maximal effect; nearly all actives have a fitted effect of over 65% in size
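Rat TrxR1 (90 nM in the dispensed reagent) was pre-reduced with 400 uM NADPH for 5 min at room temperature, then incubated with compound for 15 min. After 400 uM selenite was added, NADPH fluorescence (Ex 340/Em 450 nm) was followed for 8 min.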
TrxR1 substrate = qHTS Assay for Substrates of Mammalian Selenoprotein Thioredoxin Reductase 1 (TrxR1): qHTS; Thioredoxin reductase 1, cytoplasmic (Rattus norvegicus), O89049; actives 0.01% (n = 390,000); purified TrxR1 substrate turnover, NADPH consumption readout; Potency, µM (highest dose often 114 µM), without a hit: at the top dose activity change, negative = substrate turnover; AID 588456, 2011; further: potency means the concentration at half of the fitted maximal effect; nearly all actives have a fitted effect of over 50% in size
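Rat TrxR1, dispensed at 90 nM, was prereduced with 400 uM NADPH (final) for 5 min at ~22 deg C, then incubated with compound 15 min before 400 uM selenite. A first-read NADPH fluorescence drop versus no-compound background flagged substrates.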
PKM2 activator = qHTS Assay for Activators of Human Muscle isoform 2 Pyruvate Kinase; Pyruvate kinase PKM (Homo sapiens), P14618; actives 0.34% (n = 260,000); purified PKM2, Kinase-Glo ATP luminescence, activation; response scale: 0% is enzyme alone, no compound; Potency, µM (series often up to 57.5 µM), inactives show top-dose activation, hits mostly activators; further: potency means the concentration at half of the fitted maximal effect; nearly all actives have a fitted effect of over 55% in size
Target sequence (P14618 whole entry, looked up, canonical isoform): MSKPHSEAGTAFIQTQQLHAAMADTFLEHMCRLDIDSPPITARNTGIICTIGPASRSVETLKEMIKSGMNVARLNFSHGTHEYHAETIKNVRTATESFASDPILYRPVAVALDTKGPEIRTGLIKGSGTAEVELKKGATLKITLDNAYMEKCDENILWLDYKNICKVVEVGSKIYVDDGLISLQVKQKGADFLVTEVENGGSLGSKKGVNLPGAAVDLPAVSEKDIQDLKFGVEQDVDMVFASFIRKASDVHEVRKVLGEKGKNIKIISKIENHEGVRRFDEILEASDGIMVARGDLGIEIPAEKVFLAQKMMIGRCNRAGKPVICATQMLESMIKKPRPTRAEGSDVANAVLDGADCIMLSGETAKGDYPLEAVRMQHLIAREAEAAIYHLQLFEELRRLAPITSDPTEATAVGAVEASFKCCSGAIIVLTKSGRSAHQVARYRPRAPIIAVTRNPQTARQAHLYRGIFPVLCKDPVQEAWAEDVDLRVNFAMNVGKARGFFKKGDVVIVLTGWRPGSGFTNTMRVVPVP
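hPK-M2, >95% pure; 0.1 mM ADP / 0.5 mM PEP final; imidazole pH7.2 buffer w/ 7 mM MgCl2, 50 mM KCl; 1 h RT; Kinase-Glo lum. Intermediate enzyme activity for dual inhibitor/activator qHTS.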
* marks the source's active call; other numbers are inactive results; u = inconclusive; x = not tested or not shown; [ ] = remark or other dose. Unless noted, the call rests on the fitted dose curve; in most records, active means well fitted curve in the direction sought with a large enough effect; inconclusive means small, poorly fitted or top-dose-only effect, or another doubt; inactive means no such curve, though single readings can be large; an effect the other way counts as inactive or inconclusive. Unless noted, on the % scale 0 is the no-effect control and ±100 the full control effect.

SMILES	LDHA block	GLS inh	mIDH1 inhibitor	TrxR1 inh	TrxR1 substrate	PKM2 activator
NC(=O)c1ccc(COC(=O)c2ccc(Cl)cc2)cc1	8	x	x	x	x	x
N#Cc1cn2ncnc2nc1N	-31*	x	x	x	x	x
CC(CCC(C)[n+]1cccc(Br)c1)[n+]1cccc(Br)c1 (stereo not given)	-31*	x	x	-5%	7%	x
O=C(O)c1cc(=O)c2c3nc4ccccc4oc-3cc(=O)c2[nH]1	18	28µM*	x	u	-14%	x
O=C(O)c1ccc2c(c1)c(C(C(=O)O)N1CCN(Cc3cccnc3)CC1)cn2Cc1ccccc1 (stereo not given)	3	x	x	x	x	x
CC(C(=O)Nc1ccc2[nH]c(=O)[nH]c2c1)N(C)Cc1ccc(Cl)c(Cl)c1 (stereo not given)	10	x	x	x	x	x
CC(C)CNC(=O)CN(c1ccc(Cl)c(C(F)(F)F)c1)S(C)(=O)=O	0	x	x	x	x	x
Nc1nnnn1NCc1ccc(-c2cccc(Cl)c2)o1	0	x	x	x	x	x
O=C1C(=Cc2cn(-c3ccccc3)nc2-c2ccc(OCc3ccccc3F)cc2)SC(=S)N1CCS(=O)(=O)O	-34*	37%	x	x	x	x
Cc1cc(C)c2nc(SCC(=O)NC(N)=O)cc(C)c2c1	-34*	x	x	x	x	x
Cc1ccccc1NC(=O)Cc1nc(COC(=O)c2ccc(NC(N)=O)cc2)cs1	2	-2%	0%	17%	4%	x
O=C(NCc1ccc2c(c1)OCO2)c1nc(S(=O)(=O)Cc2ccccc2F)ncc1Cl	-16	0%	-5%	21%	4%	-1%[0.46 µM]
O=C(CSc1nnc(-c2ccncc2)n1C1CC1)c1cc2ccccc2o1	-4	x	x	x	x	x
C=CCNc1oc(-c2ccc(-c3ccccc3)cc2)nc1C#N	8	12%	x	14µM*	-4%	x
CCCCc1ccc(-c2cc(C(=O)NC3CCCC3)c3cc(Br)ccc3n2)cc1	7	x	x	x	x	x
Cc1ccc(C)c(NC(=O)c2nc(S(=O)(=O)Cc3ccc(F)cc3)ncc2Cl)c1	-7	-1%	-16%	1.6µM*	3%	x
COc1ccc(-c2nnc3ccc(Nc4ccc(F)cc4)nn23)cc1	1	x	x	x	x	x
O=[N+]([O-])C(/C=C(\Cl)[N+](=O)[O-])=C(N1CCCCC1)N1CCCCC1	1	-21%	-8%	20µM*	-19%	-10%
CCN(CC)Cc1c(O)ccc2c1O/C(=C\C=C\c1ccccc1)C2=O	-2	10%	2%	71µM*	-13%	3%
O=C(CC(Nc1ccccc1Cl)C(=O)O)c1ccccc1 (stereo not given)	-9	0%	7%	4.5µM*	14%[57.1 µM]	13%
Cc1nc2c(=O)[nH]c(=S)[nH]c2[nH]c1=O	-3	6.3µM*	3%	u	26%	x
O=C(O)/C=C/C(=O)Nc1ccccc1C(=O)Nc1ccccc1	-11	16%	20%	40µM*	-2%	-5%
O=C(COC(=O)c1c2c(nc3ccccc13)/C(=C\c1ccco1)CC2)NC1CCCC1	-1	u	1%	u	-13%	x
Cc1[nH]n(-c2ncc(-c3ccc(Cl)cc3)s2)c(=O)c1C(c1ccc(Cl)cc1)C(C#N)C#N (stereo not given)	-8	-19%	u	11µM*	-8%	3%
